Source: the supplement of paper PMC6555819

What was measured:
Assay in all cases: PBM binding z-score (relative to random genomic background probes); higher = stronger binding; sequences stand for … in GC…GCGATTGACAGCGTAGAATGAAGG
[1] = tested on: RARb homodimer (NR concentration 270 nM)
In short: (§1)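 Scanned fluorescence from custom Agilent 4×180K protein-binding microarrays was regression-normalized. Binding z-scores use random background probes as reference. Ligand-free nuclear receptor dimers were incubated on the arrays for 1 h and detected with antibodies against each partner (one per run).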

[2] = tested on: RARg:RXRa (NR concentration 270 nM, RXRa partner concentration 90 nM)
In short: as §1

[3] = tested on: RARg homodimer (NR concentration 270 nM)
In short: as §1

[4] = tested on: RXRa DBDmut IVT, anti-RXR (DBD mutation: RXRa K156A/R161A, NR concentration 90 nM)
In short: as §1

[5] = tested on: RXRa homodimer (NR concentration 180 nM)
In short: as §1

[6] = tested on: THRa:RXRa (NR concentration 90 nM, RXRa partner concentration 90 nM)
In short: as §1

[7] = tested on: THRa homodimer (NR concentration 90 nM)
In short: as §1

[8] = tested on: VDR homodimer (NR concentration 270 nM)
In short: as §1

Sequence	PBM binding z-score [1]	PBM binding z-score [2]	PBM binding z-score [3]	PBM binding z-score [4]	PBM binding z-score [5]	PBM binding z-score [6]	PBM binding z-score [7]	PBM binding z-score [8]
GCTTTCGGGTCAAAGGTTATAGCATGAATAGAAT	3.37	7.01	5.04	2.52	9.55	4.61	2.14	2.16
TCATATAGGTAAATGCTAGGTGAAATTCCGATCT	0.107	0.506	0.4	1.46	0.811	1.29	0.404	-0.0885
TCAGTCAGGTGAAGGTAACTCAGGTACGCAGTCG	0.729	0.735	0.793	0.667	0.742	2.32	1.34	-0.131
CGAACTAGGTCATCCAGGACAGTGTATACATTGA	3.16	3.92	4.85	2.47	3.21	3.62	2.17	2.4
CCTACTGGGCCAAAGGTCACTGATTCCAATGCTC	4.91	6.24	5.46	0.634	7.03	3.42	1.29	1.88
CCTACTGGGCGAAAGGTCATTGATTCCAATGCTC	4.3	5.19	4.82	1.01	5.76	2.95	0.374	2
CAAACTAGGTCACGAAAGGTCATAGTCGAATGAC	5.66	7.6	8.4	2.64	8.01	5.09	2.8	3.75
CCTTACGGGTCACTCCGGGTTATAGCATCGGAGT	2.96	4.46	4.12	1.3	4.73	4.89	-0.126	1.25
TCTTGTAGTTCAACAGGAGGTTAAGAAAGATCGA	2.2	4.32	2.05	2.02	2.16	2.17	-0.466	1.11
TCTATTAGTTAAAGGGCAACCGACGAGTCCGTTT	2.17	1.22	1.42	1.7	1.28	0.666	-0.0439	1.77
TCGAGTAGGTTAGGGGCATTCTGAATGGCGTCGA	0.656	0.0827	0.00279	0.628	0.386	0.627	-0.0336	0.572
CCTGCTAGGGCAATGGTCAGCTAAAGCAGCTCGC	0.431	0.176	0.604	-0.414	-0.159	-0.164	-0.86	-0.814
ACAGACAGGAGATGAAGGTAACTCAGGCTATCAT	0.465	0.0751	0.419	-0.203	-0.000835	1.03	0.773	0.239
GGAACGAGGGCAAATTTGATAGCATCTGTCGACG	0.969	1.06	1.73	2.41	0.93	0.959	-0.432	0.807
TCGAGTAGGTTACGAATGGGGCATTCAGCTTTCT	0.29	0.904	0.405	0.441	0.67	-0.0841	-1.13	-0.811
CTACCAAGGTGGACAAGGTCGTTGATTACTATTC	1	0.429	0.319	0.874	0.711	1.81	0.933	1.68
ATCTCTAGGTAACCTAGTTCAGTGAATGCCGAAC	1.27	0.609	0.668	0.329	0.722	1.61	0.673	0.972
TCTTGTAGATCAGCAGGTTAATAAAGCTGGCCAA	-0.292	-0.0895	-0.342	0.531	0.393	0.0327	-0.292	-0.451
GCTAGCAGGCGATTTGGGTCACTCAATGACGGGC	1.23	0.467	0.586	-0.454	0.643	1.91	0.374	-0.295

Sequence	PBM binding z-score [1]	PBM binding z-score [2]	PBM binding z-score [3]	PBM binding z-score [4]	PBM binding z-score [5]	PBM binding z-score [6]	PBM binding z-score [7]	PBM binding z-score [8]
CCTTACTGGTCAAGGTTATAGCACGGGTGGTACG	1.78	1.43	1.55	-0.171	1.37	1.52	1.09	0.749
TTACCAACGTGAAAGGTCGTTGATGCACGCCTTG	1.63	1.54	0.872	0.467	2.73	1.35	-0.282	1.13
CCTTACGGGTCACTACAGGTTATAGCATCGGAGT	3.27	4.6	4.47	1.7	4.64	4.19	-0.0959	1.31
CAAACTAGGTCACGAAACGTCAAAGTCGAATGAC	3.21	4.59	5.27	1.07	3.8	3.28	1.52	0.534
CCAGACAGGTGAAAGGTAACGCAGTCTGGTACGC	1.03	1.46	0.723	-0.16	2.42	1.08	-0.07	-0.146
CAAACTAGGTCAAGAAAGGTCAAAGTCGAATGAC	5.71	7.33	7.9	1.95	7.67	4.9	1.79	3.03
TAATATAGGTAATACAGGTGAAAGTCGGCATCTA	0.493	0.614	0.786	0.247	0.906	0.893	0.26	0.35
GCTAGTTGGTCAGTAAAAGGTCACACATCGGTCG	5.17	5.41	4.73	0.844	5.27	3.54	1.84	1.47
CAAACTACGTCACAGAGGTCAAAGTCCGTGCGTA	4.71	5.46	4.64	1.87	6.27	3.7	1.47	4.03
CCTGCTAGGTCAATGGTGAGCTAAAGCAGCTCGC	1.97	3.3	4.12	1.62	1.56	1.77	0.113	-0.465
CGTCCAAGGTCAATGTCAGTGAAAGAGACTCGAA	3.64	5.4	5.96	3.62	4.79	3.57	1.84	2.02
AGAACGAGGGCAATGAGTTGACAGCACGGGTGGC	1.2	1.33	1.73	1.54	1.02	1.19	-0.211	2.89
TCATATAGGTAAACTGGTGAAAGTCCGTAAGTTA	0.366	0.0786	-0.0648	1.19	0.361	0.34	0.281	0.358
CAAACTAGGTCAAGGACAAAGTCGGTTTGTGCCA	3.2	3.97	4.91	1.39	2.52	3.58	2.25	0.988
CGAACGCGGGCATGAGTTGATAGCAAATGCCGAT	-0.346	-0.206	0.05	0.305	-0.124	-0.413	-0.72	0.0939
CGTCCAAGGTTAGCAGGTCAGTGAAAGCGACGTG	3.14	2.7	2.6	0.446	2.04	2.07	0.653	0.443
CCTGCTAGGTCATGGTGAGCTAATCTACAGTATG	2.8	3.83	4.17	1.72	2.52	2.82	0.878	-0.0752
TCGGCTAGGTCAACGATGGTCAGCTAATCTGCTA	3.12	4.15	5.22	0.991	2.56	2.96	0.739	0.189
CCTTACGGGTCACGCGGTTATAGCACGACGAGCG	3.87	5.86	5.88	1.3	6.68	3.17	0.416	1.19

Sequence	PBM binding z-score [1]	PBM binding z-score [2]	PBM binding z-score [3]	PBM binding z-score [4]	PBM binding z-score [5]	PBM binding z-score [6]	PBM binding z-score [7]	PBM binding z-score [8]
ACAACGAGGGCACGCTGAGTTGATAGCAGAGTAG	0.921	2.12	2.44	2.16	1.24	1.75	-0.067	2.04
ACTAGCAGGCCAAGTTTGGGGCACTCAAACAAAG	0.455	0.443	0.463	-0.0962	-0.356	0.348	-0.409	-0.166
TCTAGTTCGTCAAAGGTCACACACTCGAAATGCG	4.99	6.46	6.31	2.95	6.75	4.64	2.53	3.49
GTGACTGGGGCATCAGCAGGTTACCATAACTTAA	1.3	1.36	0.86	-0.0186	0.481	1.09	0.198	-0.0019
CAGACTGGGGCAAGGTTACCATAACGCACAGCCA	1.35	1.16	1.52	-0.141	1.34	1.41	0.328	0.0721
AGAATGAGGTTATACGTTGATCAGGGAAGAAAGT	0.786	1.49	0.994	1.71	2.12	2.2	0.901	1.5
CATACAGCGTCAGCTAGGCCAGAGTAGGGACGGC	-0.506	-0.321	-0.175	-0.697	-0.412	-0.637	-0.62	-0.797
TCATACAGGTGAAGGTAACTCAGGTACGCAGTCG	0.9	0.872	0.925	1.33	1.42	1.67	0.594	0.668
TCGAGCAGGCCAGAGGGTCACTCAAGAGGTACGG	2.68	2.77	2.03	-0.586	2.65	1.51	-0.421	0.462
CCAGACAGGTGAGAAGGTAGCTCAGCCTCGATTA	0.12	0.0158	-0.00904	-0.104	-0.128	-0.29	-0.679	-0.24
CCTTACGGGTCACTGACAGGTTATAGGATTTGGA	3.52	5.89	4.77	1.67	5.17	2.96	0.251	1.28
TAGCCTAGGTCAGAACGGGCCAGTATACGCTATA	1.79	2.22	2.92	-0.315	1.19	2.46	-0.361	-0.307
GCTTACGGGTCAAAGGGTATAGCATGAATAGAAT	2.63	5.24	4.04	2.41	7.03	2.8	-0.191	1.45
TATACAGGGTCAAACGCCAGAGTACGAATGTCGA	3.44	5.93	5.27	3.62	6.88	3.56	0.861	4.28
TAGCCTAGGTCAGATCGGACCAGTATACGCTATA	1.86	2.7	3.46	-0.00524	1.46	2.55	-0.155	-0.597
TTACCAAGGAGAGCTGAGGTCGTTGATCCAACTC	0.714	0.0578	-0.138	-0.0158	0.657	2.56	1.2	2.11
GCTAGCCGGCCATTTGGGTCACTCAATGACGGGC	1.75	0.912	1.1	-0.739	0.725	1.62	0.719	0.157
ATACGAAGGTGATCGTGAGGTCGTTGATACTAAC	1.55	2.15	0.985	0.65	1.6	3.28	1.94	2.48
